hDAT+cocaine: changed hDAT dopamine uptake under cocaine IC80, either direction, primary screen, cocaine antagonist project, cell-based, LLC-PK1 hDAT, [14C]-dopamine uptake, MLSMR. AID 449768, 2010. actives 1.3% (n = 110,000). Sodium-dependent dopamine transporter (Homo sapiens), Q01959. B-score at 10 µM. LLC-PK1 hDAT cells, [14C]-dopamine uptake with cocaine IC80; actives deviate in either direction;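 active = Z score or B-score, a plate-position-corrected score, falls beyond the plate's 99.7% confidence bounds, in either direction; inactive = both scores lie inside the 99.7% bounds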
D1 allo mod: D1 CRE-luciferase signal change, two-sided – cell-based, HEK293 D1, dopamine EC30, D1 allosteric modulator project, primary screen. D(1A) dopamine receptor (Homo sapiens), P21728. AID 641, 2007. dopamine EC30 potentiation; actives deviate in either direction. B-score at 10 µM. actives 5.9% (n = 58,000);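 active = luminescence count or its row- and column-corrected plate score outside the 99.7% band of the plate's sample wells, on either side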
PKA inh: inhibitors of human PKA kinase activity, primary screen, biochemical, ATP-depletion luminescence, Kemptide substrate. cAMP-dependent protein kinase catalytic subunit alpha (Homo sapiens), P17612. PKA Kemptide phosphorylation, Kinase-Glo ATP luminescence. actives 0.1% (n = 65,000). AID 524, 2006. inhibition, % at 6 µM;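 active = inhibition above the screen-wide mean inhibition plus 3 SD, cut at about 21% in these data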
ROCK2 blocker: inhibitors of human ROCK2 kinase, primary screen, biochemical, high-throughput, luminescence; Rho-associated protein kinase 2 (Homo sapiens), O75116; actives 0.35% (n = 60,000); purified ROCK2, Kinase-Glo ATP depletion luminescence; AID 604, 2007; inhibition, % at 6 µM;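 active = inhibition above the screen-wide mean inhibition plus 3 SD, cut at about 18% in these data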
Of the large screens only hits and unclear results are named; the others gave an inactive call. Only a selection was taken, and hits are over-represented in it overall.

Nc1cccc(-c2nc3ccc(N)cc3s2)c1	D1 allo mod -4.7
O=C(c1cc2ccccc2oc1=O)N(Cc1cccs1)Cc1ccccc1Cl	hDAT+cocaine 2.5 (no result: D1 allo mod, PKA inh, ROCK2 blocker)
COC(=O)c1cc2ccccn2c2c(C(=O)OC)c(C(=O)OC)cc1-2	none (no result: D1 allo mod, PKA inh, ROCK2 blocker)
O=C(C1CCCCC1)N(Cc1nc2sc3c(c2c(=O)[nH]1)CCCC3)Cc1cccs1	none
CCOC(=O)N1CCC(NC(=O)CSCc2nc(-c3sccc3C)oc2C)CC1	hDAT+cocaine 2.8
CCOC(=O)c1nn(-c2ccc(C)c(C)c2)c(=O)c2c(N)scc12	none (no result: D1 allo mod, PKA inh, ROCK2 blocker)
CCOC(=O)C(C(C)=O)C(c1ccc(OCCC(C)C)cc1)C(C(C)=O)C(=O)OCC (stereo not given)	none (no result: D1 allo mod, PKA inh, ROCK2 blocker)
CC#CCN1C(=O)N[C@@H](c2ccccc2)C(C(=O)OC)=C1C	none (no result: D1 allo mod, PKA inh, ROCK2 blocker)
CCOCCN1CCN(c2c(CC)c(C)nc3cc(-c4cc(OC)cc(OC)c4)nn23)CC1	hDAT+cocaine 2 (no result: D1 allo mod, PKA inh, ROCK2 blocker)
CCN(CC)S(=O)(=O)c1csc(C(=O)OCC(=O)c2ccccc2)c1	none (no result: D1 allo mod, PKA inh, ROCK2 blocker)
Cc1ccc2nsnc2c1S(=O)(=O)N1CCCC1	none
COc1ccccc1N(CC(=O)NCc1ccccc1)C(=O)CCC(=O)Nc1ccccn1	none (no result: D1 allo mod, PKA inh, ROCK2 blocker)
CCc1c(C)nc2cc(-c3cc(OC)cc(OC)c3)nn2c1N1CCCC1	none
NC1=NC2(CCCCC2)N=C(Nc2ccc(F)cc2F)N1	none (no result: D1 allo mod, PKA inh, ROCK2 blocker)
Cc1ccc2nsnc2c1S(=O)(=O)N1CCN(Cc2ccc3c(c2)OCO3)CC1	hDAT+cocaine 5.4
Cc1ccc(S(=O)(=O)NCCCOC(=O)Nc2ccncc2)cc1	ROCK2 blocker 23
COc1ccc(N(CC(=O)NC2CCCC2)C(=O)Cn2nnc(-c3ccc(C)cc3)n2)cc1	hDAT+cocaine 2.5
O=C(CCC1CCCCC1=O)c1ccccc1 (stereo not given)	none
O=C(NCCCN1CCN(c2ccc(F)cc2)CC1)c1cccc(N2CCCC2=O)c1	D1 allo mod -6.1
O=C(CC(Nc1ccccc1)C(=O)O)c1ccccc1 (stereo not given)	hDAT+cocaine 2.9 (no result: D1 allo mod, ROCK2 blocker)
Nc1nc2ccccc2n1C(=O)CCc1ccccc1	ROCK2 blocker 146
CC1CN(S(=O)(=O)c2cccc(-c3csc(-c4ccccc4)n3)c2)CC(C)O1 (stereo not given)	hDAT+cocaine 2.4 (no result: D1 allo mod, PKA inh, ROCK2 blocker)
O=C(/C=C/c1cccc([N+](=O)[O-])c1)NCCN1CCOCC1	none (no result: D1 allo mod, PKA inh, ROCK2 blocker)
CC(C)CC(=O)Nc1ccc(-c2cn3ccsc3n2)cc1	D1 allo mod -4.5
CC1=C(C(=O)OCC2CCCO2)C(c2ccc(C)o2)C2=C(CC(c3ccc(N(C)C)cc3)CC2=O)N1 (stereo not given)	none
CCN(CC)c1ccc(C2C(C(C)=O)C(=O)CC(C)(O)C2C(C)=O)cc1 (stereo not given)	none (no result: D1 allo mod, PKA inh, ROCK2 blocker)
COc1cc(C2=NOC(C(=O)Nc3ccc(C)cc3)C2)cc(OC)c1OC (stereo not given)	none
COc1ccccc1N1CCN(C(c2ccc(C)cc2)c2nnnn2C(C)C)CC1 (stereo not given)	hDAT+cocaine 3.1
COc1c(F)c(F)c(C(=O)Nc2ccc(N3CCN(Cc4ccccc4)CC3)cc2)c(F)c1F	none (no result: D1 allo mod, PKA inh, ROCK2 blocker)
Cc1cccc(NC(=O)C23CCC(C)(C2Br)C3(C)C)c1 (stereo not given)	hDAT+cocaine -8.5 (no result: D1 allo mod, PKA inh, ROCK2 blocker)
O=C(O)c1cn(-c2ccccc2)nc1-c1ccncc1	none (no result: D1 allo mod)
CC(C)OCCCN1CN(S(=O)(=O)c2ccccc2)c2nc3ccccc3nc21	none
Cc1cc(C)cc(NC2=NC3(CCCCC3)N=C(N)N2)c1	D1 allo mod -5.3
O=C(NC1(C(F)(F)F)NC(=O)N(c2ccc(F)c(Cl)c2)C1=O)c1ccncc1 (stereo not given)	hDAT+cocaine -3 (no result: D1 allo mod, PKA inh, ROCK2 blocker)
Cc1c(C)n(C)c2ccc(C(=O)NCc3cccs3)cc12	ROCK2 blocker 32
O=C(CSc1n[nH]c(-c2ccncc2)n1)c1ccccc1	PKA inh 43, ROCK2 blocker 105
O=C(NCCNCCO)C1(C(F)(F)F)C/C(=C\CCO)CCCO1 (stereo not given)	none (no result: D1 allo mod, PKA inh, ROCK2 blocker)
COc1cc(-c2nnc(COc3ccc4cc(Br)ccc4c3)o2)cc(OC)c1OC	none
COc1ccccc1-c1cc(C(=O)NC(C)C)no1	D1 allo mod -3.2
O=C(Cn1cnc2scc(-c3ccccc3)c2c1=O)N1CCOCC1	none
Cc1c(Br)c([N+](=O)[O-])nn1C(C)C(=O)NCc1cccs1 (stereo not given)	hDAT+cocaine -9.4 (no result: D1 allo mod, PKA inh, ROCK2 blocker)
O=C(NCc1ccc2c(c1)OCO2)c1cc2ncc(Br)cn2n1	hDAT+cocaine -2.1
CCN(CC)S(=O)(=O)c1ccc(/C(O)=C(\C#N)c2nc3ccccc3n2C)cc1	D1 allo mod -2.2
CC(C)(C)C(=O)Nc1ccc(-c2cn3ccsc3n2)cc1	D1 allo mod -5.4 (no result: hDAT+cocaine)
O=C(NCCCN1CCc2ccccc2C1)Nc1ccc(Cl)cc1	hDAT+cocaine -2.5 (no result: D1 allo mod, PKA inh, ROCK2 blocker)
Cc1c(Br)c([N+](=O)[O-])nn1C(C)C(=O)N1CCCc2ccccc21 (stereo not given)	hDAT+cocaine -8.2 (no result: D1 allo mod, PKA inh, ROCK2 blocker)
Cc1[nH]c(=O)c(C#N)c2c1CSC(C)(C)C2	hDAT+cocaine -2.5 (no result: D1 allo mod, PKA inh, ROCK2 blocker)
COC(=O)c1n[nH]c2ccccc12	none (no result: D1 allo mod)
CN1CCC(=C2c3ccccc3CCc3sccc32)CC1	none (no result: D1 allo mod, PKA inh, ROCK2 blocker)
COc1cc2c(C(=O)NCc3ccc(C)o3)cn(CC(C)C)c(=O)c2cc1OC	none
O=C(Nc1ccc(O)cc1)c1ccc(C(=O)c2ccccc2)o1	D1 allo mod -3.2
O=C(c1ccco1)c1nnn(Cc2ccccc2)c1-c1ccccc1	none
CCCCN1C2=NCCCN2c2cc(C)c(C)cc21	D1 allo mod -3.4 (no result: hDAT+cocaine)
O=C(O)C[C@H]1c2cc(C(F)(F)F)ccc2S(=O)(=O)N1C1CCN(Cc2ccccc2)CC1	none (no result: D1 allo mod, PKA inh, ROCK2 blocker)
CCC(C)COC(=O)C(C#N)c1nc2ccccc2nc1N1CCCCC1 (stereo not given)	none
C=CCN1C=C2C(=O)C(C)(OC(=O)CC)C(=O)C=C2C=C1CCCC (stereo not given)	hDAT+cocaine -2.8 (no result: D1 allo mod, PKA inh, ROCK2 blocker)
CCCCOC(=O)c1[nH]c2c(c1C)C(=O)CC(c1cc(OC)c(OC)c(OC)c1)C2 (stereo not given)	D1 allo mod -3.4
CCCCCCC(=O)Nc1c(O)c2ccccc2[nH]c1=O	D1 allo mod -3.1

Compound activity: PubChem BioAssay, several laboratories
